# Hit rate of the full screen: of about 220,000 compounds, about 800 (0.36%) were called active. The full list was thinned out, with actives kept by preference. Values without a mark were called inactive.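 How the source made its calls: active means inhibition above about 30% (limit read from the data); inactive means the rest.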
# Biological target: Eukaryotic translation initiation factor 4E (Mus musculus) + Eukaryotic translation initiation factor 4 gamma 1 (Homo sapiens) (UniProt P63073+Q04637)
# Sequence (P63073 whole entry, looked up, the tested form may be a part): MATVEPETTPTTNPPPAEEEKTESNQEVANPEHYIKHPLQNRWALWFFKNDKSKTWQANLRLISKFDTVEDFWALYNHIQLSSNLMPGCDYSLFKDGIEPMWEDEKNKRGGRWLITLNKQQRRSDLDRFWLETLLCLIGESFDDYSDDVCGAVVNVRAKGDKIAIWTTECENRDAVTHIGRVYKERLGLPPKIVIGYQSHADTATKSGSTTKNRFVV
# Sequence (Q04637 whole entry, looked up, the tested form may be a part): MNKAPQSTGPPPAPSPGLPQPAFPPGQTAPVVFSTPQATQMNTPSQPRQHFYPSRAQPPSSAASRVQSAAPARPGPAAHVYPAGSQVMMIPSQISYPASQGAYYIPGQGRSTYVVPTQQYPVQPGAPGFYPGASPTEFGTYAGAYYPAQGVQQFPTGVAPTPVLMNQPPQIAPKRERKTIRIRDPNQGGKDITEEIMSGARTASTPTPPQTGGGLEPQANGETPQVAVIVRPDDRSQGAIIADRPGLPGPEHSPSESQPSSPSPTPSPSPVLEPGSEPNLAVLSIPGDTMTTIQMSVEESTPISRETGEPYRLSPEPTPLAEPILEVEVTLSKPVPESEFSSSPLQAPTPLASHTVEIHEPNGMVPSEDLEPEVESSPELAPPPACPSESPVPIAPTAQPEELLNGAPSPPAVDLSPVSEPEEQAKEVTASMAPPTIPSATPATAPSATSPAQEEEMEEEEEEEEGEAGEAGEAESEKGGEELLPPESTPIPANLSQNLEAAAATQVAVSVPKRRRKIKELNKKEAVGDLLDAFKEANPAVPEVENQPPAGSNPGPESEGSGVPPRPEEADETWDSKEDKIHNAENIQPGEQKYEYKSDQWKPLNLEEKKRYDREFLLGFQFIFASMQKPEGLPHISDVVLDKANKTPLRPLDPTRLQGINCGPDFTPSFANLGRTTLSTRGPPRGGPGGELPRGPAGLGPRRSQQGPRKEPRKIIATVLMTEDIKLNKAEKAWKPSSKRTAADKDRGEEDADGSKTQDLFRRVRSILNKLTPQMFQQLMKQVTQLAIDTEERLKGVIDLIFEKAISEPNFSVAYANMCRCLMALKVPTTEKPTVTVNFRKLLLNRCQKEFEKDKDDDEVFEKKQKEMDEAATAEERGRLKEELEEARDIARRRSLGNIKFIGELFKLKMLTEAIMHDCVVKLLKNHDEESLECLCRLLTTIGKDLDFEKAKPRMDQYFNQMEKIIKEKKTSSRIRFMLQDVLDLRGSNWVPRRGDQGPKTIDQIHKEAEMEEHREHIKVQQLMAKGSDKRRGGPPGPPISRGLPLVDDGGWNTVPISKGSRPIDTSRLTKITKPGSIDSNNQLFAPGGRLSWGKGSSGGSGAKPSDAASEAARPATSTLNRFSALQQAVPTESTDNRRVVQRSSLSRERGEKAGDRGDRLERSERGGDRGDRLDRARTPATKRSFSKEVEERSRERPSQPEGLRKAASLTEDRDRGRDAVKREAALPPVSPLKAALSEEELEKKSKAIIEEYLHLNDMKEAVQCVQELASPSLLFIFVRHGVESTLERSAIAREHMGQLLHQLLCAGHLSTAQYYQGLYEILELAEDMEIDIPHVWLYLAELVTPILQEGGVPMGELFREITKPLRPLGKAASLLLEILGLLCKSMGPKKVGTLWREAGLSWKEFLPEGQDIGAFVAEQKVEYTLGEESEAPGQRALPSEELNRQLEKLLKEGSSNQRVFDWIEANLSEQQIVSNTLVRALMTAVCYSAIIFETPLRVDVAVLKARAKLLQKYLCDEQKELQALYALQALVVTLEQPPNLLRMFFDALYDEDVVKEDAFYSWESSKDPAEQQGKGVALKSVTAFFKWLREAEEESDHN
# Test: eIF4E–eIF4G protein interaction inhibitors, primary screen, biochemical, uHTS, TR-FRET, eIF4GI fragment (AID 782);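 further: 0% = full FRET control wells and 100% = background wells lacking eIF4GI fragment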
# Conditions: TR-FRET eIF4E-eIF4GI(517-606) binding, 2 h; at 21.7 µM; active compounds read high
row,Compound,inhibition
1,COc1ccc(NC(=O)Nc2ccc3nc(C)c(C)nc3c2)cc1,3.88%
2,Oc1ccc(-c2nnc(Nc3ccccc3)c3ccccc23)cc1,-1.27%
3,O=C(CSc1nnc(-c2ccc([N+](=O)[O-])cc2)o1)Nc1ccccn1,-0.57%
4,O=c1[nH]c2ccccc2n2c(-c3ccccc3)nnc12,52.5% [fluorescence artefact?] (active)
5,COc1ccc(Cc2nnc(NC(=O)Cc3cccs3)s2)cc1,30.8% (active)
6,CC1(C)CC(N(Cc2ccccc2)C(=O)Cc2ccccc2)CCO1 (stereo unspecified),1.78%
7,O=C(c1ccc(F)cc1)N1CCCC(c2nc(-c3cccs3)no2)C1 (stereo unspecified),3.08%
8,COC(=O)Cn1c(O)c(N=NC(=O)OC)c2ccccc21,94.3% (active)
9,C=CCn1c(SCC(=O)NCc2ccccc2)nnc1-c1cc(Br)ccc1O,4.21%
10,COC(=O)c1cc2n(n1)CCCNC2=O,2.7%
11,COc1cc(C(=S)N2CCOCC2)ccc1O,-0.65%
12,Cc1cccc(N(C)C(=O)c2cc3c(=O)[nH]c4ccc(C)cc4c3s2)c1,-9.17%
13,O=C(COC(=O)/C=C/c1ccc(S(=O)(=O)N2CCCCCC2)cc1)NCc1ccccc1Cl,2.41%
14,CC1=CC2=NC(=O)/C(=C/c3coc4ccccc4c3=O)C(=N)N2O1,-3.42%
15,Brc1ccc(-c2noc(-c3ccccc3)n2)o1,3.6%
16,COCCn1c(C)cc(C(=O)CSc2nc3ccccc3c(=O)n2C(C)COC)c1C (stereo unspecified),-1.77%
17,C=C(C)C(=O)O[C@H]1C/C(C)=C\C(=O)/C=C(\C)[C@H](O)[C@@H]2OC(=O)C(=C)[C@@H]21,2.79%
18,CCOC(=O)C1=NN(c2ccc(Cl)cc2)/C(=C/C2=NCCc3cc(OC)c(OC)cc32)S1,2.69%
19,O=S(=O)(NCCc1ccc(F)cc1)c1cccc2cccnc12,68.5% (active)
20,O=[N+]([O-])c1cc(Cl)cc(/C=N/NC(=S)Nc2cc(S(=O)(=O)N3CCOCC3)ccc2Cl)c1O,37.9% (active)
21,CNc1ccc(NC(C)=O)cc1[N+](=O)[O-],-0.25%
22,C=CCn1c(SCC(=O)Nc2nc3ccccc3s2)nnc1-c1ccccc1O,6.76%
23,Cc1c(-c2cccc(Cl)c2)nc2ccccc2c1C(=O)OCC(=O)N(C)C1CCS(=O)(=O)C1 (stereo unspecified),2.67%

row,Compound,inhibition
1,O=c1cc(O)nc(SCc2ccccc2Cl)[nH]1,-11.7%
2,CC(C)(C)NC(=O)C(=O)NN=C1CCCCCCC1,39.2% (active)
3,O=C(C1CCCN1S(=O)(=O)c1ccc(Br)cc1)N1CCOCC1 (stereo unspecified),-1.1%
4,COc1ccc(CNC(=O)C2CC(c3ccc(C(F)(F)F)cc3)=NO2)cc1 (stereo unspecified),0.84%
5,Cc1ccc(Nc2nc(N)nc(CSc3nnc(C)s3)n2)cc1,3.78%
6,CCOC(=O)c1c(NC(=O)CSc2nnc(CNc3ccc(C)cc3C)o2)sc(C)c1C,-0.54%
7,FC(F)(F)Oc1ccc(-c2cn3cccnc3n2)cc1,-1.02%
8,Cc1cc(-c2n[nH]c(=S)n2/N=C/c2ccco2)n[nH]1,-0.15%
9,Cc1ccc(N(C(=O)C(F)(F)F)C(C(=O)NC2CCCCC2)c2ccncc2)cc1C (stereo unspecified),4.58%
10,CCOC(=O)CCCNC(=O)COC(=O)c1cc(Br)c(Br)s1,-0.44%
11,O=C(NNS(=O)(=O)c1ccccc1C(F)(F)F)c1cc2ncc(C(F)(F)F)cc2s1,9.76%
12,Cc1nc(Cl)c(C#N)c2c1CCCC2,5.36%
13,Cc1cccc2cc3c(N)c(C(=O)N4CCCc5ccccc54)sc3nc12,-0.81%
14,COC(=O)c1ccc(CSc2nc3ccccc3c(=O)n2-c2cccc(OC)c2)o1,2.4%
15,O=C1c2cccc(OCC(=O)N3N=C(c4cccs4)CC3c3ccc(F)cc3)c2CCN1Cc1ccccc1 (stereo unspecified),11.7%
16,O=C(Nc1ccc(Br)cc1)C1CCC(=O)N1Cc1ccccc1Cl (stereo unspecified),7%
17,Cc1ccc(SCC(=O)Nc2ccc3c(c2)OCCO3)cc1,0.94%
18,Cc1cc(C)cc(NC(=O)COC(=O)c2cc(C)oc2C)c1,-0.87%
19,Cc1ccc(NC(=O)/C(=C\c2ccccc2)NC(=O)c2ccco2)cc1,-2.75%
20,Cc1ccc(-n2ccc(=O)c(C(=O)O)n2)cc1,1.06%
21,O=S(=O)(Cc1noc(-c2ccc(OC(F)(F)F)cc2)n1)c1ccc(F)cc1,-0.8%
22,COCC(C)n1c(SCc2ccc(C(=O)OC)o2)nc2ccccc2c1=O (stereo unspecified),56% (active)
23,Cc1noc(C)c1CSc1nc2cc(S(=O)(=O)N3CCOCC3)ccc2o1,38.2% (active)
